Measured values published in the supplement of paper PMC11732987, “Enantioselective OTUD7B fragment discovery through chemoproteomics screening and high-throughput optimisation” (Communications Chemistry, 2025).

Columns and labels:
Experiment in all cases: log2 ratio of Biotin-Ahx-Ub-VS probe labelling (fragment/DMSO); higher = less target engagement (more negative = stronger competition), active = hit call of the paper (q ≤ 0.05, log2 ratio ≤ -1)
Settings in all cases: compound concentration: 200 uM; treatment time: 3 h
[1] = target: USP34 (UniProt Q70CQ2)
USP34, sequence (Q70CQ2 whole entry, the tested form may be a part): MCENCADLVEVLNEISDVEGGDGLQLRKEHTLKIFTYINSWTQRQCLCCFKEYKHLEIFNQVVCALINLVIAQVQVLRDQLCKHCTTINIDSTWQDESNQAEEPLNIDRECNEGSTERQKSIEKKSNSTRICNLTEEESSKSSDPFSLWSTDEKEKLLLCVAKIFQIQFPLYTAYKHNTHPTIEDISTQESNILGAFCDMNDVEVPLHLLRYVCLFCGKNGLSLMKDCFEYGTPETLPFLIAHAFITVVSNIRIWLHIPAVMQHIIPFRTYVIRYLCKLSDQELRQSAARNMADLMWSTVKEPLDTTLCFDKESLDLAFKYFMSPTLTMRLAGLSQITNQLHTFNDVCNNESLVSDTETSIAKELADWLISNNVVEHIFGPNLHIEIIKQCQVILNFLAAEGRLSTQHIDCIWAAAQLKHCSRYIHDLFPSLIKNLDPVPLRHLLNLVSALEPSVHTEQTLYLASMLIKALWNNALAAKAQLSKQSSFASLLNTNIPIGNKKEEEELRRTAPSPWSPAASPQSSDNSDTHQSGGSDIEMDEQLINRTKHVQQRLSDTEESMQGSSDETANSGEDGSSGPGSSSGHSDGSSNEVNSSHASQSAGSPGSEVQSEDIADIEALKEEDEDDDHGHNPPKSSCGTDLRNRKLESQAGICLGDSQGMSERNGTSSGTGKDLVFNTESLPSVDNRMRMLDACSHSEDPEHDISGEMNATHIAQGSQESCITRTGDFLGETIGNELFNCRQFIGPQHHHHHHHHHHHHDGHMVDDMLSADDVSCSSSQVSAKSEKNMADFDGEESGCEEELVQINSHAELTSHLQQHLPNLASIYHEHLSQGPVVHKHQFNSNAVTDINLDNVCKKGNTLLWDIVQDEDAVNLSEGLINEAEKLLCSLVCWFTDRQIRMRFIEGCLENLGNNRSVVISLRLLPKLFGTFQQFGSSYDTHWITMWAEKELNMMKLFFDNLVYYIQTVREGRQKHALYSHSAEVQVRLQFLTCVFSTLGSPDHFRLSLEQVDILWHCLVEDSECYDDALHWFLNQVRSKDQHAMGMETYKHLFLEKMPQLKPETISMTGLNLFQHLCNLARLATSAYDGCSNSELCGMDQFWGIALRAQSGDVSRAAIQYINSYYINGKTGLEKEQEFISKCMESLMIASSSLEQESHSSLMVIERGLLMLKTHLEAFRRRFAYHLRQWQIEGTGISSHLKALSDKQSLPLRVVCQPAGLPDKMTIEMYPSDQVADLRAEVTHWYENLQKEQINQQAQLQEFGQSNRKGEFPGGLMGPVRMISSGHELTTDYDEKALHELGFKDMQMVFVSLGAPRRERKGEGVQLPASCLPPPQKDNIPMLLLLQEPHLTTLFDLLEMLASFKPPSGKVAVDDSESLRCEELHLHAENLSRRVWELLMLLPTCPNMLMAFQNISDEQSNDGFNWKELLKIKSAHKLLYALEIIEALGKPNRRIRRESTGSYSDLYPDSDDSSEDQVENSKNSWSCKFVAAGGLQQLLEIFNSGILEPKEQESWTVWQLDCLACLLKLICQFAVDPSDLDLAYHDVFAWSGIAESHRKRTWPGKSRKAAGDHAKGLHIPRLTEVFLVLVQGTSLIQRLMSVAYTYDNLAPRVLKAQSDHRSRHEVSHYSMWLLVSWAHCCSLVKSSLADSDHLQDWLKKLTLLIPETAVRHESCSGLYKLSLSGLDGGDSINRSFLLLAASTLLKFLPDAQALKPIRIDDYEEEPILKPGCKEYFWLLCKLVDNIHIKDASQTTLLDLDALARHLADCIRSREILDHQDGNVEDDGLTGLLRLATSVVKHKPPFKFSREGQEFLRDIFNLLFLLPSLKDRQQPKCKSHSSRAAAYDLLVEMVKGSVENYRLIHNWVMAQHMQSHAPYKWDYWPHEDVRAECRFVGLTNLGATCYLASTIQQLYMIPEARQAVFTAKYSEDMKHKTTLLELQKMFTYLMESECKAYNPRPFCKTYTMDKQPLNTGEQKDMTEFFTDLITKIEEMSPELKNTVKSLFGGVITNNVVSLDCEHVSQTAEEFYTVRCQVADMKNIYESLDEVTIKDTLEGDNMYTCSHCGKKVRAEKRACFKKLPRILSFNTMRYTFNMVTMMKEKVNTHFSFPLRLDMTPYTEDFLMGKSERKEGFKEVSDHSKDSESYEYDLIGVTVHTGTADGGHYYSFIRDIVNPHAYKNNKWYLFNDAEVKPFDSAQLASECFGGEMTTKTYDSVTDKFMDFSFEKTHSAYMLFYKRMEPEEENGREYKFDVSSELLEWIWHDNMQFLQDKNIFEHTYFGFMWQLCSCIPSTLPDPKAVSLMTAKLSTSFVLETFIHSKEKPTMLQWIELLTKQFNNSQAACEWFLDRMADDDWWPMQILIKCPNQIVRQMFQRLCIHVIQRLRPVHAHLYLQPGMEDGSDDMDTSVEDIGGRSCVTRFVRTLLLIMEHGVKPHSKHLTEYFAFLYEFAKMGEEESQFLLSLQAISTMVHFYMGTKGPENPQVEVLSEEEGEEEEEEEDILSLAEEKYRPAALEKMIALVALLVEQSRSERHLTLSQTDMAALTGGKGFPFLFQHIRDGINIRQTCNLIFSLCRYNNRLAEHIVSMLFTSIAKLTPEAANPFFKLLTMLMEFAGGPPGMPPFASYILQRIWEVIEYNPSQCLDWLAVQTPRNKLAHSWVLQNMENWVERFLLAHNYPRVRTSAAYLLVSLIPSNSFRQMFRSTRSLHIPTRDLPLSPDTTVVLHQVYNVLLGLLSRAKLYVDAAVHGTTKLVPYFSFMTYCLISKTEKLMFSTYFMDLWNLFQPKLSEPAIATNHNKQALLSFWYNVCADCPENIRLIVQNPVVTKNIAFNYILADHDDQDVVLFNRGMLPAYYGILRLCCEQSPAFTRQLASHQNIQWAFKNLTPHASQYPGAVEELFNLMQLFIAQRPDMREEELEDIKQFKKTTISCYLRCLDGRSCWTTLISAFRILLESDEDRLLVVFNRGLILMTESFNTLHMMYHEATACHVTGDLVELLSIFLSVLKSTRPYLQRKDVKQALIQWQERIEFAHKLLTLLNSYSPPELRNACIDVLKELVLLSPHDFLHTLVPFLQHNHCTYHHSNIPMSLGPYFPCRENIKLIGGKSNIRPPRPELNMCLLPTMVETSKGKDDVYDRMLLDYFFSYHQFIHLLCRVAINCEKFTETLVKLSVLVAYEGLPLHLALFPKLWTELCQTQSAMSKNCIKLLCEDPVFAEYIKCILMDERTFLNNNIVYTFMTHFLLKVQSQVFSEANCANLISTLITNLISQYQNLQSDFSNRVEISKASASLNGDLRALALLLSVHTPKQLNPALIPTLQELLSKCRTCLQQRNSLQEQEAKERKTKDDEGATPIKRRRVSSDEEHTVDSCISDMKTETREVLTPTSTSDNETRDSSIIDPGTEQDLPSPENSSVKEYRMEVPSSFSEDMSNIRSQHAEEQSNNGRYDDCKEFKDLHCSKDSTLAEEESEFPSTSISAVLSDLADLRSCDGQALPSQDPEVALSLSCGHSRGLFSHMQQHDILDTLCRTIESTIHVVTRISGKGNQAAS
In short: (§1)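 Labelled DUBs from HEK293T lysate were NeutrAvidin-enriched, digested with LysC and trypsin, and run by diaPASEF LC-MS/MS. Before that, each 495 µg sample in Tris/CHAPS/IGEPAL buffer with protease inhibitors was treated in triplicate with fragment at 200 µM or vehicle for 3 h, then with Biotin-Ahx-Ub-VS at 0.5 µM final for 1 h. Values are average log2 ratios of fragment over vehicle by unpaired t-test, based on global-median-normalised Spectronaut label-free quantities from proteins with ≥2 unique peptides.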

[2] = target: T1, USP36 (UniProt Q9P275)
T1 sequence (whole entry): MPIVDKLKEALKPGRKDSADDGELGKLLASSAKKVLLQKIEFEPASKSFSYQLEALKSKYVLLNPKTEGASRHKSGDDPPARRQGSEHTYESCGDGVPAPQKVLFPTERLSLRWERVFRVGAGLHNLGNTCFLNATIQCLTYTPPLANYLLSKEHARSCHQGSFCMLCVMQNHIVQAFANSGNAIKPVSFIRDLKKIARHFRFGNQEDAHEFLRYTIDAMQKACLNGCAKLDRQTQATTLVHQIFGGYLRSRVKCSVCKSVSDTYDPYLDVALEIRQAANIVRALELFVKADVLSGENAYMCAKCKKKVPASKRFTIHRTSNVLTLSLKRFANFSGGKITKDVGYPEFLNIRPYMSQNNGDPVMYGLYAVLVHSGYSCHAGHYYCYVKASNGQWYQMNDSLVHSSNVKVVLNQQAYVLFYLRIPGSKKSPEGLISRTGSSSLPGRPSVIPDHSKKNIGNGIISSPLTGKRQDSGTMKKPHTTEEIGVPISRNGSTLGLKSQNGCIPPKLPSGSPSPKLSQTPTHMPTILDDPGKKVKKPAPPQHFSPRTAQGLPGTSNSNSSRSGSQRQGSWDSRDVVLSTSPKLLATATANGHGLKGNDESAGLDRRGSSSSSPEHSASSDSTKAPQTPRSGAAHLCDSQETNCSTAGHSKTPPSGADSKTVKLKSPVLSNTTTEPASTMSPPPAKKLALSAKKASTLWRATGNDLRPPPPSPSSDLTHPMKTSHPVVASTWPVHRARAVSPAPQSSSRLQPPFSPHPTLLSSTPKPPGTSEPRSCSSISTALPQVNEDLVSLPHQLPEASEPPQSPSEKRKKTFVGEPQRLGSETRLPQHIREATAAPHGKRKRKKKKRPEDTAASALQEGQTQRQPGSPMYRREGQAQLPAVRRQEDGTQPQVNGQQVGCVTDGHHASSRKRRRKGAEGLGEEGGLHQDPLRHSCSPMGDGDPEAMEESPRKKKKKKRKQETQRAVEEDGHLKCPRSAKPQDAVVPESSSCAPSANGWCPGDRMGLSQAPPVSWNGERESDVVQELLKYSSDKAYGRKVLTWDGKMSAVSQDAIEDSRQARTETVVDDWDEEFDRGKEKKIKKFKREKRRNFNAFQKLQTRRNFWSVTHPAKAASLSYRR
In short: as §1

[3] = target: T2, USP38 (UniProt Q8NB14)
T2 sequence (whole entry): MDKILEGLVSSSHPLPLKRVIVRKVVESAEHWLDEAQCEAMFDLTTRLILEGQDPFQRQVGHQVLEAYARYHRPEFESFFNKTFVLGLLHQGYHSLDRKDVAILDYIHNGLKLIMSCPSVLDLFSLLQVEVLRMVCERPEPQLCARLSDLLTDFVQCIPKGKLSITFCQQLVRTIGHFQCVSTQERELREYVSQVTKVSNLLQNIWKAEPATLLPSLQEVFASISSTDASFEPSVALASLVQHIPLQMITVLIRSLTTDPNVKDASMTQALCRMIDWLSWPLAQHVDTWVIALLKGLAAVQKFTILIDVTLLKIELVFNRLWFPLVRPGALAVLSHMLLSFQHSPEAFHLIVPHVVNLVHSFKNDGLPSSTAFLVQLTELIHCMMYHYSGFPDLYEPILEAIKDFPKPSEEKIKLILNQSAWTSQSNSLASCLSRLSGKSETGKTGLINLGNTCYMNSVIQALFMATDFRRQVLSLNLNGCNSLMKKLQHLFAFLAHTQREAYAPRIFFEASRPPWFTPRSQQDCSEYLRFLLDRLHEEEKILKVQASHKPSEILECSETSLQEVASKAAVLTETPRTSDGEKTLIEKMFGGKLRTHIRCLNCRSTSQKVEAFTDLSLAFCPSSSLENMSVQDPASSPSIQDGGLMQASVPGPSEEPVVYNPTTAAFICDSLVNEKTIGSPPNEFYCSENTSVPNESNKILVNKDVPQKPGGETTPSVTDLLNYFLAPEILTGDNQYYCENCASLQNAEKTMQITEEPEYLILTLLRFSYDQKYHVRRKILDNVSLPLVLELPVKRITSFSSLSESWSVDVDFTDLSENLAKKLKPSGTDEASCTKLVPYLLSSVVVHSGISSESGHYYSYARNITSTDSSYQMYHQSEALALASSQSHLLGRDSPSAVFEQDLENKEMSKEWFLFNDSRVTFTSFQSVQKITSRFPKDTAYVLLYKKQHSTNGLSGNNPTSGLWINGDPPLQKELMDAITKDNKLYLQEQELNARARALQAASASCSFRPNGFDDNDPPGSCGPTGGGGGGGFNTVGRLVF
In short: as §1

[4] = target: T3, USP39 (UniProt Q53GS9)
T3 sequence (whole entry): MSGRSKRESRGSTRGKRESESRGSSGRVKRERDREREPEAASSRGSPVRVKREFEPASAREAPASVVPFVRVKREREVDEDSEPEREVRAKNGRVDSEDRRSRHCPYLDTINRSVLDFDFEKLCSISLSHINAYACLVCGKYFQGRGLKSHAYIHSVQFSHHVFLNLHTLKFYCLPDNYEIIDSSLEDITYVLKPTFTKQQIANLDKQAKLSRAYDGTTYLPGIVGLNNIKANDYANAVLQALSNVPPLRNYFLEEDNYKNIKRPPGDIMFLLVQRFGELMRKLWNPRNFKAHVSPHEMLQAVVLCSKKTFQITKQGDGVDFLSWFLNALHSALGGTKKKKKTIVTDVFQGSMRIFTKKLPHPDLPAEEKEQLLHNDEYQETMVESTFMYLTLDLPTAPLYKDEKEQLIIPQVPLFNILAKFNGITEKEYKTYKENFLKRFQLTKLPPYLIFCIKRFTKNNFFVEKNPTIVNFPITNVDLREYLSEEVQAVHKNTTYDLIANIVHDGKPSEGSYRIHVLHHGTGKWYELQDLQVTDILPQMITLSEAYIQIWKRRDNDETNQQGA
In short: as §1

[5] = target: T4, USP4 (UniProt Q13107)
T4 sequence (whole entry): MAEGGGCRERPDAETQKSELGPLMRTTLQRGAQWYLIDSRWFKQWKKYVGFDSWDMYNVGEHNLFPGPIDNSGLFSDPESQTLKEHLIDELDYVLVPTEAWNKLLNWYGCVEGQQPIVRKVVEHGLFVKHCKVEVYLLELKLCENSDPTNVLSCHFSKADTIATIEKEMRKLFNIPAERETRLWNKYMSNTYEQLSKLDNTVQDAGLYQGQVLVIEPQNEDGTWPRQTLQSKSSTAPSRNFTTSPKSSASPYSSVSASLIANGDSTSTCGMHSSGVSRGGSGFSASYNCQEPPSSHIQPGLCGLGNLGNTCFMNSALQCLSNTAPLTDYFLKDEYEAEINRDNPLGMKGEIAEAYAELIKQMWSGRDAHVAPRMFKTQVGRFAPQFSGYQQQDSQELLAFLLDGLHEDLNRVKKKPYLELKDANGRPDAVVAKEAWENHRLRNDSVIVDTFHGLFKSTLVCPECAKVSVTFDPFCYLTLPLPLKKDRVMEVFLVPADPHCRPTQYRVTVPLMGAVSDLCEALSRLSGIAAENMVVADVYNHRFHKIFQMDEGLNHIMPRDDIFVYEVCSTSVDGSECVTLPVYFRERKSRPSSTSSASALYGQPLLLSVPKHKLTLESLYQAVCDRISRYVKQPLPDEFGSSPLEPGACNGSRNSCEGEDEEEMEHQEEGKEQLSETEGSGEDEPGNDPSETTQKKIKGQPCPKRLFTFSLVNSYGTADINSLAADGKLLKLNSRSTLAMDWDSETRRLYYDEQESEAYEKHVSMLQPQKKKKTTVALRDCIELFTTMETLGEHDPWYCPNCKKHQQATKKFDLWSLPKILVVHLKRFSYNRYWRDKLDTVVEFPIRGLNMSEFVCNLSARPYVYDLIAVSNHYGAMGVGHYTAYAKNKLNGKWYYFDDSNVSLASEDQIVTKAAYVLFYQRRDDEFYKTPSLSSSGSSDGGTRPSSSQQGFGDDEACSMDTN
In short: as §1

Measured: log2 ratio of Biotin-Ahx-Ub-VS probe labelling

O=C(CCl)NCc1ccc2c(c1)OCO2
inactive: [1] 0.112 | [2] 0.129 | [3] -0.0864 | [4] 0.0456 | [5] 0.0604
